“And” between values parts separate entries of the source, which are not always exact repeats. Identical values can stand only once. Inconclusive results are not listed. A call without a number means that no potency is given here. More than one record can exist for a structure, and the calls need not agree. The source made the active and inactive calls. The call rests on the fitted dose curve; in most records, active means well fitted curve in the direction sought with a large enough effect in the repeat runs; inconclusive means weak or mixed curves; inactive means no such curve, though single readings can be large; an effect the other way counts as inactive or inconclusive.
Legend:
[1] = target: Cytochrome P450 2C19 (Homo sapiens) (UniProt P33261); assay: Cytochrome P450 Family 2 Subfamily C Member 19 (CYP2C19) small molecule antagonists: luciferase reporter qHTS assay (AID 1671197); further: nearly all actives have a fitted effect of over 65% in size; further: potency means the concentration at half of the fitted maximal effect
Cytochrome P450 2C19 (Homo sapiens), sequence (P33261 whole entry, looked up): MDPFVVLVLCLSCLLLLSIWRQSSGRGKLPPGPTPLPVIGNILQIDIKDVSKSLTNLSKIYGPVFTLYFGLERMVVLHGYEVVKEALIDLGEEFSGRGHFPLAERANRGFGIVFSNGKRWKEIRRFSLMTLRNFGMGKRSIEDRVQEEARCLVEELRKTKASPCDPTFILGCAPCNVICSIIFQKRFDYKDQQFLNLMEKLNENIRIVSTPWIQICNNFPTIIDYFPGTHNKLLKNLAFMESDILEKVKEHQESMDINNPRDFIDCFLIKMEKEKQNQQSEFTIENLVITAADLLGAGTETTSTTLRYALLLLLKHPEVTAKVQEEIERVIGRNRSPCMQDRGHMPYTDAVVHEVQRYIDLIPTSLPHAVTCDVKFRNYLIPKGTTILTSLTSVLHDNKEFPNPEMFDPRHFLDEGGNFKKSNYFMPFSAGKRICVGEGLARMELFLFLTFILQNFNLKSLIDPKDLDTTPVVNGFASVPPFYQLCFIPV
Summary of the method: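 Relative luminescence units recorded 20 min after the detection reagent stopped a 1 h, 37C CYP2C19 reaction on proluciferin substrate, which was started by NADPH regeneration following 10 min room-temperature compound preincubation; ketoconazole positive control.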

[2] = target: Cytochrome P450 2C9 (Homo sapiens) (UniProt P11712); assay: Cytochrome P450 Family 2 Subfamily C Member 9 (CYP2C9) small molecule antagonists: luciferase reporter qHTS assay (AID 1671198); further: nearly all actives have a fitted effect of over 50% in size; further: potency means the concentration at half of the fitted maximal effect
Cytochrome P450 2C9 (Homo sapiens), sequence (P11712 whole entry, looked up): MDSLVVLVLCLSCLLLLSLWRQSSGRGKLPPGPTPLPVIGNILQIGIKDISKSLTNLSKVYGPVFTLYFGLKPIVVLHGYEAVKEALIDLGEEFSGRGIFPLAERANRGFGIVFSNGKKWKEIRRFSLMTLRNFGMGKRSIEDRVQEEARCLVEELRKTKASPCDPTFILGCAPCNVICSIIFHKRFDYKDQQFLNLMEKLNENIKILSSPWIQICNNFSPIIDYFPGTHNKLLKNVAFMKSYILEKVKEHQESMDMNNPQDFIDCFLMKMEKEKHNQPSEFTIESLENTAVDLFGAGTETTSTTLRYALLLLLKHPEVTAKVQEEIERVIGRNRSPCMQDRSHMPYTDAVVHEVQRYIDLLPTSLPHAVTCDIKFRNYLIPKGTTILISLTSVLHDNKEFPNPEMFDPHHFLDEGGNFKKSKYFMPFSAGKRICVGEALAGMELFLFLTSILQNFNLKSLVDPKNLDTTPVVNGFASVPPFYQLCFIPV
Summary of the method: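 P450-Glo proluciferin substrate with CYP2C9 enzyme; 10 min RT preincubation, then NADPH regeneration 1 h at 37C; luciferin detection reagent 20 min RT, luminescence in relative luminescence units.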

[3] = target: Cytochrome P450 1A2 (Homo sapiens) (UniProt P05177); assay: Cytochrome P450 Family 1 Subfamily A Member 2 (CYP1A2) small molecule antagonists: luciferase reporter qHTS assay (AID 1671199); further: nearly all actives have a fitted effect of over 50% in size; further: potency means the concentration at half of the fitted maximal effect
Cytochrome P450 1A2 (Homo sapiens), sequence (P05177 whole entry, looked up): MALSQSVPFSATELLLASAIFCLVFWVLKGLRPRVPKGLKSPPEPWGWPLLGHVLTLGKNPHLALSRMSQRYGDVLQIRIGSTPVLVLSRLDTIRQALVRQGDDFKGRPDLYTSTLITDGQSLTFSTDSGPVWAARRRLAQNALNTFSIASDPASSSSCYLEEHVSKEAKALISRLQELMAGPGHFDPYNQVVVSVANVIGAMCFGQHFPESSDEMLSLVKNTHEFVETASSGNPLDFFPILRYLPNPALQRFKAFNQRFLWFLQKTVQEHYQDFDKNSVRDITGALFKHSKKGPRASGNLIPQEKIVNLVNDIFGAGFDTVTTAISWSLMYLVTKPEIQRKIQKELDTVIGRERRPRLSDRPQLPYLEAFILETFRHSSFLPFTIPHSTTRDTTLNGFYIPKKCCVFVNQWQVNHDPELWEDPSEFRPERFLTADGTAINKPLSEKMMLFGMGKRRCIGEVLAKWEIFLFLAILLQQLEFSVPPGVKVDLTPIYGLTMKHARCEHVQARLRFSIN
Summary of the method: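 P450-Glo CYP1A2 enzyme–proluciferin substrate mix with compound 10 min at room temperature, then NADPH regeneration 1 h at room temperature. Luciferin detection reagent added, luminescence read after 20 min; furafylline positive control.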

[4] = target: Voltage-gated inwardly rectifying potassium channel KCNH2 (Homo sapiens) (UniProt Q12809); assay: Human Ether-a-go-go-Related Gene (hERG) channel small molecule antagonists: fluorescence cell-based qHTS assay (AID 1671200);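 further: hERG-expressing U2OS cells given a thallium stimulus after FluxOR II dye loading; series mostly up to about 77 µM; nearly all actives have a fitted effect of over 50% in size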
Voltage-gated inwardly rectifying potassium channel KCNH2 (Homo sapiens), sequence (Q12809 whole entry, looked up): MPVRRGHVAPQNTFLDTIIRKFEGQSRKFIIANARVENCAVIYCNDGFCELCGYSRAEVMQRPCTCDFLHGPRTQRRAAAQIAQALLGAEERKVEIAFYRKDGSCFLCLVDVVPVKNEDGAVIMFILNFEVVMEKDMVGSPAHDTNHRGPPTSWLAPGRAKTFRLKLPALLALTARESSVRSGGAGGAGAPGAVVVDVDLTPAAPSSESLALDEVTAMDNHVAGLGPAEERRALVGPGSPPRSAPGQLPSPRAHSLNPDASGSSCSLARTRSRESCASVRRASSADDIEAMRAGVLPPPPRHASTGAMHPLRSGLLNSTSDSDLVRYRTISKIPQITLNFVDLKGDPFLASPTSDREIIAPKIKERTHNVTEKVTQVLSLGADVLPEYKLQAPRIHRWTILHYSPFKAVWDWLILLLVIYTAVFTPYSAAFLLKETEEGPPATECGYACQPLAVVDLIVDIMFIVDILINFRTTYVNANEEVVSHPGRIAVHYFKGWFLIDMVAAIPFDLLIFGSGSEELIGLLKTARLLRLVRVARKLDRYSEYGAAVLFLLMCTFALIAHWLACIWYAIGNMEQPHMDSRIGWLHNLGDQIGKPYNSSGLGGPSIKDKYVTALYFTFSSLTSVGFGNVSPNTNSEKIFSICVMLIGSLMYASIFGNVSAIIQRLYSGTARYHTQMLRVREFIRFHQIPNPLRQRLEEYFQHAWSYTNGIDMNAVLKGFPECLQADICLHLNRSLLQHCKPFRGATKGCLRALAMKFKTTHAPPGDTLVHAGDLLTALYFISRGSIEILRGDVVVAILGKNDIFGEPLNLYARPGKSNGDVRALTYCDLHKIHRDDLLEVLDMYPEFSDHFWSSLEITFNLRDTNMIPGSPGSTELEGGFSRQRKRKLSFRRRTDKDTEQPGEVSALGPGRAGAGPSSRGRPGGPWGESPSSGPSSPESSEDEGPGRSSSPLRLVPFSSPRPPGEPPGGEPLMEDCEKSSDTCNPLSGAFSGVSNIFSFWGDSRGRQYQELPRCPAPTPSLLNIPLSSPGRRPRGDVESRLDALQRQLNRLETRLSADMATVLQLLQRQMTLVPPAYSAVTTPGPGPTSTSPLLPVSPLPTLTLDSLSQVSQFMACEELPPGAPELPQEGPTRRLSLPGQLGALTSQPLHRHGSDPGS
Summary of the method: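 In this thallium-flux screen, overnight-cultured U2OS cells bearing the channel are dye-loaded in darkness for an hour, rested 10 min at room temperature, and then monitored kinetically at 480/540 nm for two minutes post-stimulus.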

[5] = target: Cytochrome P450 3A4 (Homo sapiens) (UniProt P08684); assay: Cytochrome P450 Family 3 Subfamily A Member 4 (CYP3A4) small molecule antagonists: luciferase reporter qHTS assay (AID 1671201); further: nearly all actives have a fitted effect of over 50% in size; further: potency means the concentration at half of the fitted maximal effect
Cytochrome P450 3A4 (Homo sapiens), sequence (P08684 whole entry, looked up): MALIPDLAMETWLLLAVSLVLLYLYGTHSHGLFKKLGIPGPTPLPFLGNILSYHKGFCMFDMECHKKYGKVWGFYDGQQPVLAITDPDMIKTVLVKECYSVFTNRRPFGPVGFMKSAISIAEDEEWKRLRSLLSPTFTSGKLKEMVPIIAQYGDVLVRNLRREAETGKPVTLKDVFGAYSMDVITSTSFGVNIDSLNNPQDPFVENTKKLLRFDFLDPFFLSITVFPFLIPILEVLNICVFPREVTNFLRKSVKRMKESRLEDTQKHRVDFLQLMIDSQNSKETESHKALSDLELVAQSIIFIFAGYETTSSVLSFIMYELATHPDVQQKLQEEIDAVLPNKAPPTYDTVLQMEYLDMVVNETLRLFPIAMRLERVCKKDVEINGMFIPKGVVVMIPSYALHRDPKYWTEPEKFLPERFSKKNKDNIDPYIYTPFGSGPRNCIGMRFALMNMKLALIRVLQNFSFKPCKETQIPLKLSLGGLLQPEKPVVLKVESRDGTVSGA
Summary of the method: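 CYP3A4 activity was followed with a P450-Glo proluciferin substrate. Test compounds in DMSO were preincubated 10 min; NADPH regeneration then ran 1 h, and light output was read 20 min after detection reagent.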

Row | SMILES | Potency [1] | Potency [2] | Potency [3] | Potency [4] | Potency [5]
1 | O=C(Nc1ccc(Cl)cc1)Nc1ccc(Cl)c(Cl)c1 | 5 µM (active) and 7.1 µM (active) and 8.71 µM (active) | 5 µM (active) and 5.64 µM (active) and 4.9 µM (active) | 17.8 µM (active) and 22.4 µM (active) and 17.4 µM (active) | inactive | inactive
2 | CCCCC/C=C/C=C/C=O | 31.4 µM (active) and 39.9 µM (active) | 35.6 µM (active) | inactive and 71 µM (active) | inactive | inactive and 39.9 µM (active)
3 | CC(C)OC=O | inactive | inactive | inactive | inactive | inactive
4 | c1ccc(Nc2ccccc2)cc1 | 4.48 µM (active) and 22.4 µM (active) | 35.6 µM (active) and 39.9 µM (active) | 35.6 µM (active) | inactive | 3.17 µM (active) and inactive
5 | Cc1cccc([N+](=O)[O-])c1C | inactive | inactive | inactive | inactive | inactive
6 | COC(=O)c1ccccc1 | inactive | inactive | inactive | inactive | inactive
7 | S=C(NC1CCCCC1)NC1CCCCC1 | 7.81 µM (active) and 8.94 µM (active) | 12.4 µM (active) and 35.6 µM (active) | 78.1 µM (active) and inactive | inactive | 17.5 µM (active) and 28.3 µM (active)
8 | O=C(c1ccccc1)c1ccc(O)cc1O | 9.11 µM (active) and 22.4 µM (active) | 57.5 µM (active) and 39.9 µM (active) | 25.7 µM (active) and 31.7 µM (active) | inactive | 14.4 µM (active) and 25.2 µM (active)
9 | c1cc(N(CC2CO2)CC2CO2)ccc1OCC1CO1 (stereo not drawn) | inactive and 79.6 µM (active) | 63.4 µM (active) and 39.9 µM (active) | 63.3 µM (active) | inactive | inactive
10 | Cc1ncc[nH]1 | 39.8 µM (active) and inactive | inactive | inactive | inactive | –
11 | CC(C)OB(OC(C)C)OC(C)C | 40 µM (active) and inactive | inactive | inactive | inactive | inactive
12 | CC(=O)C1(C)CC2=C(CCCC2(C)C)CC1C (stereo not drawn) | inactive | inactive | inactive | inactive | inactive
13 | Cc1c(OCC(F)(F)F)ccnc1CS(=O)c1nc2ccccc2[nH]1 (stereo not drawn) | 5.64 µM (active) and 3.89 µM (active) | 35.6 µM (active) and 12.3 µM (active) | 31.7 µM (active) and 13.8 µM (active) | inactive | –
14 | O=S(=O)(O)c1ccc(O)cc1 | inactive | inactive | inactive | inactive | inactive
15 | CC(=O)Oc1ccccc1C(=O)Nc1ncc([N+](=O)[O-])s1 | 3.63 µM (active) and 2.45 µM (active) | 4.57 µM (active) and 2.75 µM (active) | 6.46 µM (active) and 7.76 µM (active) | inactive | –
16 | COC(C)COC(C)COC(C)CO (stereo not drawn) | inactive | 22.4 µM (active) | inactive | inactive | inactive
17 | c1ccncc1 | inactive | inactive | inactive | inactive | inactive
18 | CN(C)CCN(Cc1cccs1)c1ccccn1 | inactive | inactive | inactive and 27.5 µM (active) | – | –
19 | CCCc1c(OCCCCc2nn[nH]n2)ccc(C(C)=O)c1O | 159 nM (active) and 174 nM (active) | 159 nM (active) and 246 nM (active) | 35.6 µM (active) and 30.9 µM (active) | inactive | –
20 | C#C[C@]1(O)CC[C@H]2[C@@H]3CCc4cc(OC)ccc4[C@H]3CC[C@@]21C | 3.56 µM (active) and 2.19 µM (active) | 5.64 µM (active) and 6.92 µM (active) | 7.1 µM (active) and 9.77 µM (active) | inactive | –
21 | Cc1c(C(N)=O)cc([N+](=O)[O-])cc1[N+](=O)[O-] | inactive | inactive | inactive | inactive | inactive
22 | C/C=C/C(=O)O | inactive | inactive | inactive | inactive | inactive
23 | C=C(C)C1CC=C(C)CC1 (stereo not drawn) | inactive | inactive | inactive | inactive | inactive
